Values quoted from earlier work as cited in PubChem BioAssay AID977608.
About 4,300 (100%) of roughly 4,300 compounds were called active. Cut-off not given; nearly all actives show IC50 up to about 1400 µM. So high a share suggests a set chosen from earlier hits. Some of the results follow. Starred links: 1 amine or outer side, 2 acyl side, 3 side chain; linkers in the order of their positions; H or OH if unused. Positions of bridges follow the written chain, without caps; N, C: chain ends. Non-standard residues stand in square brackets, D forms with d. Residues, ends and D or L forms follow the SMILES beside them. X1 = O=C([C@H](Cc1ccc(C(F)(F)[P+](O)(O)O)cc1)N[*:1])[*:2]; Nle(6-ylidene) = O=C([C@H](CCCC=[*:3])N[*:1])[*:2]; Abu = CC[C@H](N)C(=O)O

Experiment: protein-ligand inhibition affinities from structures – PDB-derived complexes (AID 977608)

## Cc1c(C(=O)O)cccc1-c1nc2nc(N)nc(OCC3CCCCC3)c2[nH]1
Literature IC50, protein: CYCLIN-DEPENDENT KINASE 2, CDK2, PDB entry 4cfu
  IC50: 100 µM (active)

## CNC(=O)NC(N)NCCC[C@H](NC(=O)Cn1nncc1CO/N=C/c1ccnc2ccccc12)C(=O)N(Cc1ccccc1)Cc1ccccc1 (stereo partly drawn)
Literature IC50, protein: Chitinase B, PDB entry 3wd1
  IC50: 0.022 µM (active)

## CNC(=O)NC(N)NCCC[C@H](NC(=O)CN=[N+]=[N-])C(=O)N(Cc1ccccc1)Cc1ccccc1 (stereo partly drawn)
Literature IC50, protein: Chitinase B, PDB entry 3wd2
  IC50: 0.58 µM (active)

## H-DVFYPYPYASGS-OH
Literature IC50, protein: concanavalin A(ConA), PDB entry 1jyi
  IC50: 100 µM (active)

## CC(C)C[C@H](NC(=O)[C@H](CCCCN)NC(=O)[C@H](CCC(=O)O)NC(=O)[C@H](Cc1ccc(O)cc1)NC(=O)[C@H](C)NC(=O)[C@@H]1CCCN1C(=O)[C@@H]1CCCN1C(=O)[C@H](C)N)C(=O)N[C@@H](CO[P+](O)(O)O)C(=O)N[C@@H](C)C(=O)N[C@@H](CCC(=O)O)C(=O)N[C@@H](CCC(N)=O)C(=O)N[C@@H](CO)C(=O)N1CCC[C@H]1C(=O)N1CCC[C@H]1C(=O)O
Literature IC50, protein: MHC class II molecule HLA-DR1, PDB entry 3l6f
  IC50: 0.102 µM (active)

## C[C@H](NC(=O)[C@@H](N)CCC(=O)O)C(=O)N[C@@H](CCC(N)=O)C(=O)N[C@@H](Cc1ccc(C(F)(F)[P+](O)(O)O)cc1)C(=O)N[C@@H](CCC(N)=O)C(=O)N1CCC[C@H]1C(=O)O (H-EAQ[X1]QP-OH)
Literature IC50, protein: TYROSINE-PROTEIN PHOSPHATASE NON-RECEPTOR TYPE 1, PTP1B, PDB entry 3zmq
  IC50: 0.36 µM (active)

## H-SIGKAFKILGYPD-OH
Literature IC50, protein: G Protein Beta:Gamma Heterodimer, PDB entry 1xhm
  IC50: 0.47 µM (active)

## CC(C)C[C@H](NC(=O)CNC(=O)[C@@H](NC(=O)[C@@H](NC(=O)[C@H](C)NC(=O)[C@@H]1CCCN1C(=O)[C@@H](N)CC(C)C)C(C)C)C(C)C)C(=O)N[C@@H](CO)C(=O)N1CCC[C@H]1C(=O)NCC(=O)N[C@@H](CCC(=O)O)C(=O)N[C@@H](CCC(N)=O)C(=O)N[C@@H](CCC(=O)O)C(=O)N[C@@H](Cc1ccc(O)cc1)C(=O)O
Literature IC50, protein: HLA-B*3501, PDB entry 1xh3
  IC50: 3.1 µM (active)

## C[C@H](N)C(=O)N[C@@H](Cc1ccc(C(F)(F)[P+](O)(O)O)cc1)C(=O)N[C@@H](C)C(=O)O
Literature IC50, protein: TYROSINE-PROTEIN PHOSPHATASE NON-RECEPTOR TYPE 1, PTP1B, PDB entry 3zmp
  IC50: 2.13 µM (active)

## CC[C@H](NC(=O)[C@H](CCCCN)NC(=O)[C@H](CCCN=C(N)N)NC(=O)[C@@H]1CCC/C=C\CCC[C@H](NC(=O)[C@H](CCCN=C(N)N)NC(=O)[C@H](CC(C)C)NC(=O)[C@H](CC(C)C)NC(=O)[C@H](CO)NC(=O)[C@@H]2CCCN2C(=O)[C@@H](NC(=O)[C@H](CC(N)=O)NC(=O)[C@H](CCCCN)NC(C)=O)[C@@H](C)CC)C(=O)N[C@@H](CCC(N)=O)C(=O)N[C@@H](C)C(=O)N[C@@H](Cc2c[nH]cn2)C(=O)N1)C(=O)N[C@@H](CCSC)C(=O)N[C@H](C(=O)O)C(C)C (Ac-KNIPSLLR[Nle(6-ylidene)]QAH[Nle(6-ylidene)]RK[Abu]MV-OH; staple (Z) 9-13)
Literature IC50, protein: Myosin A tail domain interacting protein, MTIP from Plasmodium falciparum, PDB entry 4mzk
  IC50: 4.9 µM (active)

## CC[C@H](C)[C@H](NC(=O)[C@H](Cc1c[nH]cn1)NC(=O)[C@H](C)NC(=O)[C@H](CCC(N)=O)NC(=O)[C@@H](NC(=O)[C@H](CCCN=C(N)N)NC(=O)[C@@H]1CCC/C=C\CCC[C@H](NC(=O)[C@H](CC(N)=O)NC(=O)[C@H](CCCCN)NC(C)=O)C(=O)N2CCC[C@H]2C(=O)N[C@@H](CO)C(=O)N[C@@H](CC(C)C)C(=O)N1)C(C)C)C(=O)N[C@@H](CCCN=C(N)N)C(=O)N[C@@H](CCCCN)C(=O)N[C@@H](CCCCN)C(=O)N[C@@H](CCSC)C(=O)N[C@H](C(=O)O)C(C)C (Ac-KN[Nle(6-ylidene)]PSL[Nle(6-ylidene)]RVQAHIRKKMV-OH; staple (Z) 3-7)
Literature IC50, protein: Myosin A tail domain interacting protein, MTIP from Plasmodium falciparum, PDB entry 4mzj
  IC50: 1.6 µM (active)

## Cc1ccc(-c2cnc(Nc3ccc(OCCCN4CCN(C)CC4)cc3)c(C(N)=O)n2)cc1C
Literature IC50, protein: DNA GYRASE SUBUNIT B, PDB entry 4b6c
  IC50: 0.69 µM (active)

## Nc1ncnc2c1ncn2[C@@H]1O[C@H](CSCC[C@H](N)C(=O)O)[C@@H](O)[C@H]1O
Literature IC50, protein: Catechol O-methyltransferase COMT, PDB entry 4pyn
  IC50: 30 µM (active)
Literature IC50, protein: Catechol O-methyltransferase COMT, PDB entry 4pyo
  IC50: 30 µM (active)

## Nc1ncnc2c1ncn2[C@@H]1O[C@H](CO[P+](O)(O)O[P+](O)(O)OC[C@H]2NC[C@H](O)[C@@H]2O)[C@@H](O)[C@H]1O
Literature IC50, protein: mouse poly(ADP-ribose) glycohydrolase (PARG) catalytic domain, PDB entry 4na4
  IC50: 0.12 µM (active)

## Nc1ncnc2c1ncn2[C@@H]1O[C@H](CO[P+](O)(O)O)[C@@H](O)[C@H]1O
Literature IC50, protein: Bis(5'-adenosyl)-triphosphatase ENPP4, PDB entry 4lqy
  IC50: 129 µM (active)
Literature IC50, protein: Sus scrofa FRUCTOSE-1,6-BISPHOSPHATASE, PDB entry 1fpi
  IC50: 1.3 µM (active)
Literature IC50, protein: human liver fructose-1,6-bisphosphatase (FBPase), PDB entry 1fta
  IC50: 0.44 µM (active)

## Nc1ncnc2c1ncn2[C@@H]1O[C@H](CO[P+](O)(O)O[P+](O)(O)N[P+](O)(O)O)[C@@H](O)[C@H]1O
Literature IC50, protein: Microcin-J25 export ATP-binding/permease protein McjD, PDB entry 4pl0
  IC50: 39.5 µM (active)

## CC#C[C@H]1CN(S(=O)(=O)c2ccc(N)nc2)CCN1c1ccc([C@](O)(CCCC)C(F)(F)F)cc1
Literature IC50, protein: Glucokinase regulatory protein hGKRP, PDB entry 4ohk
  IC50: 0.005 µM (active)

## Nc1nc(Nc2ccccc2)sc1C(O)c1cccnc1 (stereo not drawn)
Literature IC50, protein: Cyclin-dependent kinase 2, PDB entry 3qtw
  IC50: 0.65 µM (active)

## Nc1nc(Nc2ccc(C(=O)O)cc2)sc1C(O)c1cccnc1 (stereo not drawn)
Literature IC50, protein: Cyclin-dependent kinase 2, PDB entry 3rk5
  IC50: 4 µM (active)

## Nc1nc(Nc2ccccc2)sc1C(O)c1ccccc1 (stereo not drawn)
Literature IC50, protein: Cyclin-dependent kinase 2, PDB entry 3qtr
  IC50: 0.93 µM (active)

## NC(=O)c1ccc(Nc2nc(N)c(C(O)c3cccnc3)s2)cc1 (stereo not drawn)
Literature IC50, protein: Cyclin-dependent kinase 2, PDB entry 3rk7
  IC50: 0.2 µM (active)

## Nc1nc(Nc2ccccc2)sc1C(O)c1cccc(C(F)(F)F)c1 (stereo not drawn)
Literature IC50, protein: Cyclin-dependent kinase 2, PDB entry 3rpr
  IC50: 100 µM (active)

## Cc1cc2c(C3=CCC=NC3=O)c(C(=O)O)n(Cc3cnc4ccccc4c3)c2cc1F
Literature IC50, protein: RNA-directed RNA polymerase, PDB entry 4mz4
  IC50: 0.013 µM (active)

## Cc1cccnc1-n1nc(-c2ccccc2)nc1C1C=NC(=O)C(Cl)=C1 (stereo not drawn)
Literature IC50, protein: Bromodomain-containing protein 4, PDB entry 4mep
  IC50: 4.7 µM (active)

## CC(C)c1cc2c(-c3ccc(S(=O)(=O)NC4CCS(=O)(=O)CC4)cc3)ccnc2[nH]1
Literature IC50, protein: Human Jnk1 alpha kinase, PDB entry 4awi
  IC50: 1 µM (active)
